NPC1 promoter act: activators of NPC1 promoter | Huh7 NPC1 promoter luciferase reporter, 24 h | Potency, µM (highest dose often 9.22 µM), without a hit: top-dose activation, usual class: activators | 320,000 tested, 2.4% active | AID 485313; further: % of control where 0% means no effect; nearly all actives have a fitted effect of over 60% in size
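NPC1 promoter–luciferase Huh7 cells; 24 h compound; luminescence.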
Luc counter: blocks Kinase-Glo luciferase, a counter-screen artifact; Q27757; Kinase-Glo luciferase, ATP luminescence, 8 min; Potency, µM (top dose mostly 38.3 µM), inactives show at the highest dose activity change, negative = inhibition, hits mostly inhibitors; 200,000 tested, 0.28% active; further: on the % scale 0 is the no-effect control and ±100 the full control effect; nearly all actives have a fitted effect of over 60% in size
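Kinase-Glo luciferase light output from ATP and luciferin was measured with 10 uM ATP, within the enzyme's linear range. Buffer: 50 mM imidazole pH 7.2, 50 mM KCl, 7 mM MgCl2, 0.01% Tween 20, 0.05% BSA; luminescence read after 8 min at ambient temperature.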
SMN2 splice up: increases expression of the SMN2 splice variant. HEK293 SMN2-luciferase splicing reporter, luminescence, 30-36 h. Potency, µM (top dose mostly 46.1 µM), inactives show top-dose activity change, positive = activation, usual class: activators. 210,000 tested, 2.8% active. AID 1458; further: % of control where 0% means no effect; nearly all actives have a fitted effect of over 55% in size
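HEK293 cells carry an SMN2 minigene-luciferase reporter in which exon 7 inclusion puts luciferase in frame. Cells were seeded at 2000 cells/well, attached for 10-12 hours, then exposed to compounds for 30-36 hours at 37C before ONE-Glo luminescence.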
FLuc modulator: firefly luciferase modulation, counter-screen for miR-21 project; 360,000 tested, 6.9% active; purified FLuc, Km substrates, luminescence inhibition; Potency, µM (series often up to 57.5 µM), for the others: at the highest dose activity change, negative = inhibition, usual class: inhibitors; P08659;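 further: plate controls were vehicle for no effect and reference inhibitor for full effect; nearly all actives have a fitted effect of over 55% in size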
Target sequence (P08659 whole entry, looked up): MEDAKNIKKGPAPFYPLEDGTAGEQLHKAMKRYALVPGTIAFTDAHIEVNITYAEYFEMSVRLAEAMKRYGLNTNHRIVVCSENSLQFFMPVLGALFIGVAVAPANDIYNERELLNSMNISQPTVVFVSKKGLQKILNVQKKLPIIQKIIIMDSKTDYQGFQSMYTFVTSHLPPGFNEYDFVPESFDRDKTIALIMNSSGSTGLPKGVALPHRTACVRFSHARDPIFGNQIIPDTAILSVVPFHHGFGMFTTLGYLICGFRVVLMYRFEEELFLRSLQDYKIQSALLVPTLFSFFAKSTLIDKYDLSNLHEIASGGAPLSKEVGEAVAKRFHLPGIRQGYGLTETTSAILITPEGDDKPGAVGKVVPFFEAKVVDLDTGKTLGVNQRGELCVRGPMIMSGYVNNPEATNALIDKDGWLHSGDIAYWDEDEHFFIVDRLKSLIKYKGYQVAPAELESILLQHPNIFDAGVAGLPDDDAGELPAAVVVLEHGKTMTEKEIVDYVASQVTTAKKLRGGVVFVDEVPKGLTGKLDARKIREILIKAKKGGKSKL
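Biochemical qHTS of compounds, final roughly 60 µM downward over six points, against 10 nM purified firefly luciferase using Km concentrations of substrates (10 uM D-luciferin, 10 uM ATP) in Tris acetate pH 7.5 buffer; luminescence output.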
ELG1 genotox: induces genotoxicity in HEK293T cells with luciferase-tagged ELG1 | AID 504466 | 330,000 tested, 1.3% active | HEK293T ELG1-luciferase reporter, luminescence, 16 h | Potency, µM (series often up to 46 µM), for the others: at the top dose activity change, positive = activation, actives largely listed as activators; further: % of control where 0% means no effect; nearly all actives have a fitted effect of over 60% in size
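Quantitative HTS format in 1536-well plates. HEK293T ELG1-luciferase reporter cells receive test compound and are incubated 16 hr at 37 °C, 5% CO2; ONE-Glo added, 30 min room temperature, then luminescence read.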
Rab9 promoter act: Rab9 promoter activation; Huh7 Rab9 promoter-luciferase reporter, luminescence, 24 h; Potency, µM (highest dose often 9.22 µM), for inactives: at the highest dose activation, negative = inhibition, actives largely listed as activators; 320,000 tested, 2.8% active; further: % of control where 0% means no effect; nearly all actives have a fitted effect of over 60% in size
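Measured in stably transfected Huh7 cells bearing a Rab9 promoter–luciferase construct: 24 h compound treatment at 37 °C, followed by luminescence detection.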
* = called active by the depositor; ? = inconclusive; nt = no result shown; [ ] = dose if it differs, or a comment. Only some compounds are listed: those with a hit (about 7.4% of all), similar ones and a draw of the others. The call rests on the fitted dose curve; in most records, active means well fitted curve in the direction sought with a large enough effect; inconclusive means small, poorly fitted or top-dose-only effect, or another doubt; inactive means no such curve, though single readings can be large; an effect the other way counts as inactive or inconclusive. Potency means the concentration at half of the fitted maximal effect.

SMILES | NPC1 promoter act | Luc counter | SMN2 splice up | FLuc modulator | ELG1 genotox | Rab9 promoter act
CCc1nnc(NS(=O)(=O)c2ccc(Nc3ccc([N+](=O)[O-])c4nonc34)cc2)s1 | -7% | -13% | -16% | 15µM* | 0% | 1%
COc1cc(OC)cc(C2=NCCN2)c1 | -4% | -1% | 1% | 0% | -2% | 0%
COc1ccc(S(=O)(=O)n2nc(C)cc2C)cc1OC | -2% | nt | nt | 0% | 2% | 1%
Cn1c2ccccc2c(=O)c2ccc(C#CC3(O)CCCCC3)cc21 | 0.32µM* | nt | nt | 0.38µM* | ? | 0.32µM*
O=C1CC(c2ccc(O[C@@H]3OC(CO)[C@@H](O)C(O)C3O)cc2)Oc2cc(O)ccc21 (stereo not given in full) | nt | -1% | -6% | nt | nt | nt
Cc1cccnc1NC1(C(F)(F)F)N=C2SCCN2C1=O (stereo not given) | 1% | -3% | -3% | 0% | 1% | -4%
COc1ccc(NC(=O)c2cc3cccc(OC)c3oc2=Nc2ccc(C(=O)O)cc2)cc1OC | -5% | -1% | 10% | -1% | 6% | -7%
COc1ccc2c(=O)cc(C(=O)O)oc2c1 | -5% | 0% | 10% | 0% | 0% | 1%
Cc1oc(-c2ccc3c(c2)OCCO3)cc1C(=O)O | -34% | 13µM* | -36% | 2.4µM* | -12% | -39%
CN(CC(=O)Nc1ccccc1Br)C(=O)c1cc2c(s1)CCCCC2 | 26% | nt | nt | 11µM* | ? | 29%
N/C(=N\OC(=O)CCCc1ccccc1)c1cccnc1 | -2% | -1% | 4% | 17µM* | 4% | -1%
Cc1ccc(S(=O)(=O)N2CCC[C@H]2C(=O)OCC(=O)Nc2ccc3c(c2)OCO3)cc1 | nt | nt | nt | nt | 2% | nt
CC1CCCCN1C(=O)CN(C)S(=O)(=O)c1cccc2nsnc12 (stereo not given) | -6% | nt | nt | 1% | -6% | -2%
O=Cc1cccc(OC(=O)/C=C/c2ccco2)c1 | ? | nt | nt | 27µM* | ? | 13%
O=C(c1ccco1)N1CCN(Cc2cccc3ccccc23)CC1 | -4% | nt | nt | 2% | 0% | -1%
CNC(=O)COc1ccc(C=O)cc1OC | -1% | -3% | -35% | 0% | 3% | -8%
O=C(NCC1CCCO1)c1sc2cc(Cl)ccc2c1Cl (stereo not given) | 3.2µM* | -1% | 13µM* | 11µM* | ? | 2µM*
Cc1cc(NC(=O)c2ccc3c(c2)OCCO3)cc(-c2nc3ccccc3o2)c1O | nt | nt | -1% | -10% | nt | nt
Cc1cc(C(=O)CN2C(=O)c3ccccc3S2(=O)=O)c(C)n1C(C)C | -3% | nt | nt | nt | 2% | ?
O=C/C(=C\Nc1ccccn1)c1nc2ccccc2o1 | 13% | -4% | 25% | 13µM* | 1% | 5%
COc1cccc(C(=O)NC2=NC(c3ccccc3F)CC(=O)N2)c1 (stereo not given) | nt | nt | ? | -3% | nt | nt
O=C1c2ccccc2C(=O)c2c(Nc3ccc(CCO)cc3)ccc(O)c21 | ? | nt | nt | ? | -8% | ?
Cc1ccc(C(=O)Nc2ccccc2C(=O)NC(CC(=O)O)C(=O)O)cc1 (stereo not given) | 17% | -1% | -1% | 15µM* | 5% | 12%
COc1cccc(C2=NN(S(C)(=O)=O)C(c3cccs3)C2)c1 (stereo not given) | 23% | nt | nt | ? | 15% | 2.8µM*
Nc1cccc(C#Cc2ccc3c(=O)c4ccccc4oc3c2)c1 | 18% | nt | nt | ? | ? | 0.56µM*
SMILES | NPC1 promoter act | Luc counter | SMN2 splice up | FLuc modulator | ELG1 genotox | Rab9 promoter act
Cc1ccc(C(=O)/C=C/c2ccc(Br)cc2)o1 | -4% | -6% | -5% | 2.4µM* | 10% | -2%
COc1cccc(-c2nc(CS(=O)CC(=O)NCc3ccc4c(c3)OCO4)c(C)o2)c1 (stereo not given) | -4% | -2% | -11% | 0% | -2% | 6%
O=C(COC(=O)Cn1cnc2ccccc21)Nc1cc2c(cc1Cl)C(=O)c1ccccc1C2=O | 3.2µM* | -5% | 18µM* | ? | ? | 2.8µM*
Cc1cc(C(=O)COC(=O)c2ccc(N)c([N+](=O)[O-])c2)c(C)n1Cc1ccc2c(c1)OCO2 | 26% | nt | nt | ? | 7% | 3%
COc1ccc(-c2ccc(C(=O)C3CC3)cc2)cc1 | 2.8µM* | nt | nt | 1.5µM* | 2.9µM* | 1.8µM*
CC(=O)n1cc(/C=N/NC(=O)c2cccc(O)c2)c2ccccc21 | -3% | nt | nt | 9.5µM* | 13% | 3%
COc1ccc2nc(SCC(=O)O)nc(C)c2c1 | 10% | -1% | 36% | -22% | 15% | 9%
O=C(NNc1ccccc1)Nc1ccccc1F | 1% | nt | nt | 19µM* | 4% | -5%
c1ccc2nc(-c3ccncc3)ccc2c1 | ? | -20% | 20% | ? | ? | ?
COc1cc(CNC(=O)CSCc2nc3cccnc3n2C2CCCCC2)cc(OC)c1OC | nt | nt | nt | -3% | nt | nt
CC(C)S(=O)(=O)C1=NSC2=NC(=O)/C(=C\c3ccc(-c4cccc(C(=O)O)c4)o3)C(=N)N21 | -3% | 9% | 1% | 13µM* | -9% | -3%
COC(=O)CSc1nc2ccccc2o1 | 0% | -5% | -9% | ? | -1% | -2%
CC(Sc1nc2ccccc2[nH]1)C(=O)Nc1ccc2c(c1)OCCO2 (stereo not given) | -2% | -2% | -5% | 21µM* | 0% | 0%
CC(C)(C)C(=O)COC(=O)c1cccc(NC(=O)c2ccco2)c1 | 4% | 1% | ? | ? | 11% | 5%
COc1ccc(-c2cc(C(=O)Nc3sc4c(c3C#N)CCCC4)c3ccccc3n2)cc1 | -1% | -5% | -16% | 15µM* | -2% | 0%
COc1ccc(/C=C2\CCc3ccccc3C2=O)cc1O | -2% | nt | nt | 0.34µM* | 3.7µM* | 3%
